# According to PubChem BioAssay:
# Calls of active or inactive are those of the source.
# Key:
# [1] = binders of probe aFSTL3 on microarray, primary screen, stem cell growth factor project, biochemical, small-molecule microarray, fluorescence 635/667 (AID 1064); settings: higher = more signal;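 also: measures binding of the biotinylated anti-FSTL3 antibody to printed compounds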
# [2] = binders from COS7 lysate, DM2A8 probe, primary screen, torsin A project, cell lysate, small-molecule microarray, fluorescence 635/667 (AID 1065); settings: higher = more signal, COS7 lysate expressing mutant human TOR1A
# [3] = binders of probe aFGF2 on microarray, primary screen, stem cell growth factor project, biochemical, small-molecule microarray, fluorescence 635/667 (AID 1067); settings: higher = more signal;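 also: measures binding of biotinylated aFGF2 protein to printed compounds on slides; z-score merges feature fluorescence and signal-to-noise across triplicate slides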
# [4] = binders of probe aFGF10 on microarray, primary screen, stem cell growth factor project, biochemical, small-molecule microarray, fluorescence 635/667 (AID 1071); settings: higher = more signal;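 also: score merges 667 nm spot intensity and signal to noise from triplicate slides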
# [5] = target: Neurogenic locus notch homolog protein 2 (Homo sapiens) (UniProt Q04721); test: Notch2 binders on small-molecule microarrays, primary screen, biochemical, small-molecule microarray, 635 nm fluorescence, stem cell growth factors (AID 1073); settings: Notch2 binding, higher = more signal
# [6] = target: Pro-neuregulin-1, membrane-bound isoform (Homo sapiens) (UniProt Q02297); test: NRG1 binders on small-molecule microarrays, primary screen, psychiatric disease protein project, biochemical, small-molecule microarray, fluorescence 635/667 (AID 1075); settings: NRG1 binding, 635 nm fluorescence, higher = more signal;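 also: score combines 667 nm spot fluorescence with signal to noise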
# Chain of Pro-neuregulin-1, membrane-bound isoform (Homo sapiens) (Q02297 whole entry, looked up, the tested form may be a part, canonical isoform): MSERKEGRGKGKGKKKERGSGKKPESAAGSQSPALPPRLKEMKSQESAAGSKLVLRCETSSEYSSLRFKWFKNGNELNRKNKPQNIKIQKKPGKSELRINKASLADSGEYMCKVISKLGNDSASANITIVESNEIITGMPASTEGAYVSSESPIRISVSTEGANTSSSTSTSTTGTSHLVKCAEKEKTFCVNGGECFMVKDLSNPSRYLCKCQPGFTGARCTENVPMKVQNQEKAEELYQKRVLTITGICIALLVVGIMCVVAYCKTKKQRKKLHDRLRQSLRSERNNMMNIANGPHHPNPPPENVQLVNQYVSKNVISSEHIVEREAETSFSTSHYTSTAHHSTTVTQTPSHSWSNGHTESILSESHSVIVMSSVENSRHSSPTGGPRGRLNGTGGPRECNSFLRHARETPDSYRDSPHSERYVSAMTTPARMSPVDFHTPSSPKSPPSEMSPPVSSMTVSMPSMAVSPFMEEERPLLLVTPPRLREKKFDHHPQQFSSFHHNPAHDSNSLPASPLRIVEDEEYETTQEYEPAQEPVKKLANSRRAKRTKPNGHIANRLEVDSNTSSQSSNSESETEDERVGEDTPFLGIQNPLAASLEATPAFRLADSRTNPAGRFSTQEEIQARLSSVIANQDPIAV
# [7] = tested on: Neuregulin-1 EGF-like domain; test: binders of neuregulin-1 EGF-like domain, primary screen, biochemical, small-molecule microarray, 635 nm fluorescence (AID 1081); settings: small-molecule microarray binding, higher = more signal;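 also: binding of the protein to compounds printed on small-molecule microarray slides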
# [8] = FRG1 promoter luciferase signal modulators, primary screen, FRG1 inhibition for FSHD, cell-based, C2C12 myotubes, firefly/Renilla luciferase, luminescence (AID 1084); settings: higher = more signal, called active from +8 up or from −8 down
# [9] = binders of probe aFST on microarray, primary screen, stem cell growth factor project, biochemical, small-molecule microarray, fluorescence 635/667 (AID 1086); settings: higher = more signal;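 also: score merges 667 nm fluorescence with signal-to-noise of each printed compound spot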
# [10] = binders of probe aHhip on microarray, primary screen, stem cell growth factor project, biochemical, small-molecule microarray, fluorescence 635/667 (AID 1087); settings: higher = more signal;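 also: score merges spot fluorescence at 667nm with spot signal to noise ratio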
# [11] = tested on: PRMT1 (protein arginine N-methyltransferase 1); test: PRMT1 binders on small-molecule microarrays, primary screen, biochemical, small-molecule microarray, 635 nm fluorescence (AID 1088); settings: small-molecule microarray binding, higher = more signal;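 also: binding of Prmt1 protein to compounds spotted on small-molecule microarray slides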
# [12] = yeast growth modulation, basal conditions, primary screen, YJM789 clinical isolate, OD600, 24 h (AID 1089);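 also: growth of clinical yeast isolate S. cerevisiae YJM 789 seeded 1000 cells per well; test concentration not given here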; settings: S. cerevisiae YJM789 growth, higher = more signal, called active from +8 up or from −8 down
# [13] = fission yeast growth modulation, primary screen, strain 972, OD600, 24 h, no modulator (AID 1090);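 also: basal condition with compound alone and no growth modifier present; test concentration not given here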; settings: S. pombe 972 growth, higher = more signal, called active from +8 up or from −8 down
# [14] = S. cerevisiae growth modulation with rapamycin, primary screen, strain BY4716, OD600, 96 h (AID 1091); settings: higher = more signal, called active from +8 up or from −8 down; also: test concentration not given here
# [15] = target: Torsin-1A-interacting protein 2 (Homo sapiens) (UniProt Q8NFQ8); test: LULL1 binders on small-molecule microarray, primary screen, cell lysate, human LULL1 lysate, 635/667 nm fluorescence (AID 1092); settings: hLULL1 lysate binding, 635 nm fluorescence, higher = more signal;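 also: probe is lysate of COS7 cells overexpressing human LULL1; score merges per-feature 667 nm fluorescence with signal-to-noise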
# Chain of Torsin-1A-interacting protein 2 (Homo sapiens) (Q8NFQ8 whole entry, looked up): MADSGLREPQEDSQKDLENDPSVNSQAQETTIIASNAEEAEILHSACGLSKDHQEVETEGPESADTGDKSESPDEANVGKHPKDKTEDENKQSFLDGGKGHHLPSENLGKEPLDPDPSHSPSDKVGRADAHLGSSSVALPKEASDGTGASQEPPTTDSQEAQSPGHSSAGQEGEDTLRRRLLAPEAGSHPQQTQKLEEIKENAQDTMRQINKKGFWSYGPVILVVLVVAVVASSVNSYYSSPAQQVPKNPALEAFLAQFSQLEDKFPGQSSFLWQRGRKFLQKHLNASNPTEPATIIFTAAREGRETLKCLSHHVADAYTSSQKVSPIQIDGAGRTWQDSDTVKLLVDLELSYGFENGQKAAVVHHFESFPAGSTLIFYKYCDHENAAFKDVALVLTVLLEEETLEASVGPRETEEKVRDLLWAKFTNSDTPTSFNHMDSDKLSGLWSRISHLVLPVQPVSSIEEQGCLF
# [16] = E. coli growth modulation, two-sided OD650, primary screen, E. coli filamentation project, strain DRC41, 24 h (AID 1093); settings: OD650, 24 h, higher = more signal, called active from +8 up or from −8 down;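 also: MC1000 strain lacking acrAB efflux and sulA so SOS filamentation is blocked; test concentration not given here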
# [17] = small-molecule microarray binders of probe aLefty2, primary screen, biochemical, biotinylated probe, 635/667 nm fluorescence (AID 1094); settings: higher = more signal;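 also: score merges spot fluorescence near 667 nm with spot signal-to-noise ratio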
# [18] = tested on: Noggin (protein binding on small-molecule microarray); test: Noggin binders on small-molecule microarray, primary screen, biochemical, 635/667 nm fluorescence (AID 1095); settings: 635 nm fluorescence, higher = more signal;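 also: score merges 667 nm feature fluorescence with signal to noise over triplicate slides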
# [19] = target: Neurogenic locus notch homolog protein 3 (Homo sapiens) (UniProt Q9UM47); test: NOTCH3 binders on small-molecule microarray, primary screen, biochemical, 635/667 nm fluorescence (AID 1096); settings: NOTCH3 binding, 635 nm fluorescence, higher = more signal
# Chain of Neurogenic locus notch homolog protein 3 (Homo sapiens) (Q9UM47 whole entry, looked up): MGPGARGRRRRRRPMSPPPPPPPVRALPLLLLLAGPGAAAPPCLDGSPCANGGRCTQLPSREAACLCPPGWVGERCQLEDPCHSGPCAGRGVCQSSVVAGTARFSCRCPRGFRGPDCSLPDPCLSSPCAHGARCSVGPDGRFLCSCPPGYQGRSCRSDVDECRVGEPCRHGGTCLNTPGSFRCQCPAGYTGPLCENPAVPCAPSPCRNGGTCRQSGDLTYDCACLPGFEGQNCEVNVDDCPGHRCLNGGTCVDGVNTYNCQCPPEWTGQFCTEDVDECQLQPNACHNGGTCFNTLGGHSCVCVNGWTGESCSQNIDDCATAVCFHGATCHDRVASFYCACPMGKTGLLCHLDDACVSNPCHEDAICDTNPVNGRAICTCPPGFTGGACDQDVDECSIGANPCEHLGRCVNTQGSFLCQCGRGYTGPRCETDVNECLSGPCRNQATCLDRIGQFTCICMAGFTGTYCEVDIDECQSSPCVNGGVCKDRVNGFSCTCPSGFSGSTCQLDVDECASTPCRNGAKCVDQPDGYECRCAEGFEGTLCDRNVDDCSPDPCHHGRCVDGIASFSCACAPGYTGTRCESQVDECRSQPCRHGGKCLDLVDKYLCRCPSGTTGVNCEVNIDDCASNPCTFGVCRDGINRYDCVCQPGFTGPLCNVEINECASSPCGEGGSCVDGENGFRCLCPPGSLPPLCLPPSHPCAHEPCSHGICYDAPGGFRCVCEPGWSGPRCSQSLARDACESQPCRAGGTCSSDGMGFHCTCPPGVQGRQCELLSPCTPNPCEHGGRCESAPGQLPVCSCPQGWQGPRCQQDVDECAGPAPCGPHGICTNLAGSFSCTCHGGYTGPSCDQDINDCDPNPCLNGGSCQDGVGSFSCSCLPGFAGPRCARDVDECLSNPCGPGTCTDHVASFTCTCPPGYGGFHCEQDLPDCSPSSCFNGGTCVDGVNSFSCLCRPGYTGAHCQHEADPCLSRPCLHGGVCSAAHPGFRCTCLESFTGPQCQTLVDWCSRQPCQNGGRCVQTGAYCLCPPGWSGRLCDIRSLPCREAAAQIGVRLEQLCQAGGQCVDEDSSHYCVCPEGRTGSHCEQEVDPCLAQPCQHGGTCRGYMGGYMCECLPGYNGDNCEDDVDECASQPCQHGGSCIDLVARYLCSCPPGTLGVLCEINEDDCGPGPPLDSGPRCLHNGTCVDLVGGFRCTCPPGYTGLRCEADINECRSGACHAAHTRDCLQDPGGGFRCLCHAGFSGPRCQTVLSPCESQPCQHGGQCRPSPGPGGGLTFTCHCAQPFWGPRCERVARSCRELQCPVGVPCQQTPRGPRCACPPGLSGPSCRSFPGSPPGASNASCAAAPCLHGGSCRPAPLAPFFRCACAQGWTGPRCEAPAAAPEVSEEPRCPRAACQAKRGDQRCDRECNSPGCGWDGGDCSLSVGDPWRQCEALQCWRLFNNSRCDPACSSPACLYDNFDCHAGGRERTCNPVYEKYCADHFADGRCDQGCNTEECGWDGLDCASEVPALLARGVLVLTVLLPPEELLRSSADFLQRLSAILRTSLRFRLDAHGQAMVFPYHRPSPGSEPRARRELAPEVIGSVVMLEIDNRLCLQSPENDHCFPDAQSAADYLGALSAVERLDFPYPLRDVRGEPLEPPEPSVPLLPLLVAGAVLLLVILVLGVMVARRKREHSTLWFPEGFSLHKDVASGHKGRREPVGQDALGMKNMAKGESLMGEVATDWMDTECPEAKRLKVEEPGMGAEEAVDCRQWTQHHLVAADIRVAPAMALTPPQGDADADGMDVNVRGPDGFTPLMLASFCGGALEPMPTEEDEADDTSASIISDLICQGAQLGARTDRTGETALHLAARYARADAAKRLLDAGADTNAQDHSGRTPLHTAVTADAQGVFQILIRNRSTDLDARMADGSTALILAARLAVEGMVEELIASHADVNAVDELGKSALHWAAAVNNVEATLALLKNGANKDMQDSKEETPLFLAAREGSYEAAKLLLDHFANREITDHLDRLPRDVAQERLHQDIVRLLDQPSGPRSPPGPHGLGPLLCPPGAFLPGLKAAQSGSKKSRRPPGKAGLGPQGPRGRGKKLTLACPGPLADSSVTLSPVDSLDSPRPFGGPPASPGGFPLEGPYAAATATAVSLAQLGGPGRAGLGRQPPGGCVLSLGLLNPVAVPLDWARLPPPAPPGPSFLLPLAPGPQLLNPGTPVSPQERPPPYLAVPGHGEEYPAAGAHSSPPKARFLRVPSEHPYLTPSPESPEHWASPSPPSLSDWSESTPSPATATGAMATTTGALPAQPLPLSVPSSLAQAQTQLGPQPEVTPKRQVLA
# [20] = small-molecule microarray binders of probe aEGFR, primary screen, biochemical, biotinylated probe, 635/667 nm fluorescence (AID 1097); settings: higher = more signal;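 also: probe is a biotinylated anti-EGFR antibody binding compounds printed on slides; score combines fluorescence near 667 nm and signal to noise of each spot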
SMILES,composite z-score [1],composite z-score [2],composite z-score [3],composite z-score [4],composite z-score [5],composite z-score [6],composite z-score [7],z-score [8],composite z-score [9],composite z-score [10],composite z-score [11],z-score [12],z-score [13],z-score [14],composite z-score [15],z-score [16],composite z-score [17],composite z-score [18],composite z-score [19],composite z-score [20]
O=C1O[C@H](c2ccccc2)[C@H](c2ccccc2)N2[C@H]1[C@@H](C(=O)N1CCN(c3ncccn3)CC1)[C@]1(C(=O)Nc3ccc(C#CC4=CCCCC4)cc31)[C@H]2c1ccccc1OCCO,-0.218,0.337,0.009,0.548,1.25,0.694,1.26,-0.342 (inactive),0.239,0.0139,1.53,1.08 (inactive),0.759 (inactive),3.51 (inactive),2.65,0.071 (inactive),0.276,0.922,1.07,-0.0493
[N-]=[N+]=Nc1ccccc1C[C@]1(C(=O)N2CCCCC2)COC(c2ccc(OCCCO)cc2)=N1,-0.11,0.0405,0.0605,0.87,0.708,1.64,0.995,-2.42 (inactive),0.755,-0.353,1.54,1.73 (inactive),-1.72 (inactive),32.7 (active),3.18,1.75 (inactive),-0.0631,0.753,1.08,-0.0828
CS(=O)(=O)CCOC(=O)C1=CC(CCCO)=CC(c2ccc(CN3CCCC3)cc2)N(Cc2cccc(OC(F)(F)F)c2)C=C1C(=O)OCCS(C)(=O)=O (stereo not given),0.384,0.851,0.0036,0.952,0.978,0.691,0.909,0.173 (inactive),0.66,0.154,1.57,0.441 (inactive),-12.9 (active),-0.805 (inactive),2.62,-1.05 (inactive),0.336,0.738,1.13,0.172
CC(C)N1CC=CC23O[C@@H]4C=CCOC(=O)[C@@H]4[C@H]2C(=O)N(CCCCCO)[C@@H]3C1=O (stereo not given in full),-0.354,0.272,-0.153,-0.267,-0.669,0.24,1.27,-0.907 (inactive),-0.308,-0.132,0.637,-1.04 (inactive),-0.288 (inactive),-2.25 (inactive),2.64,3.13 (inactive),-0.137,-0.325,-0.107,-0.111
COC(=O)C(CC#Cc1ccc2c(c1)[C@]1(C(=O)N2)[C@H](c2ccccc2OCCO)N2[C@H](c3ccccc3)[C@H](c3ccccc3)OC(=O)[C@H]2[C@@H]1C(=O)O)C(=O)OC,0.187,0.856,0.0876,0.866,0.275,1.65,1.32,-0.173 (inactive),0.411,0.426,1.57,2.46 (inactive),0.521 (inactive),-0.188 (inactive),2.37,0.871 (inactive),0.264,0.793,0.691,-0.0032
O=C1O[C@H](c2ccccc2)[C@H](c2ccccc2)N2[C@H]1[C@@H](C(=O)NC[C@H](O)c1ccccc1)[C@]1(C(=O)Nc3ccc(C#CC4=CCCCC4)cc31)[C@H]2c1ccccc1OCCO,0.185,0.463,0.0637,0.496,0.908,0.298,1.07,-0.341 (inactive),0.599,-0.0645,1.43,2.2 (inactive),-0.874 (inactive),2.64 (inactive),1.64,-0.0991 (inactive),0.107,0.545,0.786,0.032
C=C(CCCC)/C(=C/C[C@@H](OC(C)=O)c1cccc(OCCO)c1)c1cnc2ccccc2c1,-0.0295,0.314,-0.0015,0.0122,0.249,0.122,0.274,-0.269 (inactive),0.219,0.235,1.29,0.0358 (inactive),-0.328 (inactive),0.142 (inactive),0.268,1.24 (inactive),-0.194,1.73,0.86,-0.0828
NC(=O)NCC#Cc1ccc2c(c1)[C@]1(C(=O)N2)[C@H](C(=O)O)[C@H]2C(=O)O[C@H](c3ccccc3)[C@H](c3ccccc3)N2[C@@H]1c1ccc(O)cc1,2.62,-0.0893,-0.0098,-0.135,0.053,0.441,-0.293,1.5 (inactive),1.83,0.182,0.167,0.0288 (inactive),-0.856 (inactive),-0.483 (inactive),0.68,-1.16 (inactive),0.883,0.758,0.767,0.0156
C=C(CCCC)/C(=C/C[C@H](OC(C)=O)c1ccc(OCCO)cc1)c1cnc2ccccc2c1,-0.173,0.641,-0.115,0.372,1.21,1.32,1.18,-0.851 (inactive),0.703,-0.0672,1.53,-1.1 (inactive),-1.83 (inactive),-0.434 (inactive),1.92,1 (inactive),-0.138,1.04,0.727,-0.0824
O=C(O)C1N=C(c2ccc(OCCCO)cc2)N(c2ccccc2)O1 (stereo not given),0.158,0.0642,-0.0474,0.499,0.778,-0.145,0.527,2.09 (inactive),-0.288,-0.136,1.49,-0.371 (inactive),0.651 (inactive),-0.377 (inactive),2.03,0.281 (inactive),0.0399,0.306,0.12,-0.0828
